Bioassay records from PubChem.
Rows were chosen to be rich in hits. Some 1.1% of all compounds tested hit in one or more screens of this group.
OPRM1-OPRD1 inv: inverse agonist of human OPRM1-OPRD1 heterodimerization. P35372+P41143. cell-based MOR-DOR heterodimer luminescence, inverse agonism. inhibition, % at 9.3 µM. 0.21% of 340,000 active; in the data active means inhibition above about 22%, passing the limit was not always enough
HTR5A inv ctr: HTR5A inverse agonism, opioid heterodimer counter-screen | HTR5A cell line, luminescence | inhibition, % at 9.3 µM | 0.083% of 340,000 active; in the data active means inhibition mostly above about 23%, no sharp cut-off; inactive means mostly below about 18%
MOR-DOR ag-1: agonists of human mu-delta opioid receptor heterodimerization; P35372+P41143; cells, OPRM1-OPRD1 heterodimerization, luminescence; activation, % at 9.3 µM; 0.3% of 340,000 active; AID 504326
HTR5A ag: counter-screen for OPRM1-OPRD1 agonists: human HTR5A agonism. P47898. HTR5A agonist assay, luminescence, cell-based. activation, % at 9.3 µM. 0.61% of 340,000 active; in the data active means activation mostly above about 9.5%, no sharp cut-off; inactive means mostly below about 7.6%
MOR-DOR ag-2: promotes OPRM1-OPRD1 heterodimerization in HTR5A counter-screen; shares compounds with HTR5A ag; U2OS counter-screen cells, complementation luminescence, 3 h; activation, % at 9.3 µM; 13% of 800 active
HTR5A ag confirm: HTR5A (human) agonism, confirmation. shares compounds with HTR5A ag. HTR5A agonist cell assay, luminescence. activation, % at 9.3 µM. 17% of 800 active. AID 504915; in the data active means activation above about 17%
A number is an active result; 0 = inactive; - = no result given. Unless noted, no stated cut-off is given here; in the data, active means activation above about 18%; inactive means the rest.

SMILES | OPRM1-OPRD1 inv | HTR5A inv ctr | MOR-DOR ag-1 | HTR5A ag | MOR-DOR ag-2 | HTR5A ag confirm
O=C(O)CC(Cc1ccc(Br)cc1)C(=O)Nc1ccccc1 (stereo unspecified) | 0 | 0 | 0 | 0 | - | -
CC(=O)c1ccccc1N(C(=O)c1ccco1)C(C(=O)NC1CCCC1)c1ccc(C)cc1 (stereo unspecified) | 0 | 0 | 0 | 0 | - | -
O=C1COc2ccc(C(=O)COC(=O)c3cc(S(=O)(=O)NCc4ccccc4)ccc3O)cc2N1 | 0 | 0 | 0 | 0 | - | -
O=C(COc1ccc(Cl)cc1Cl)N/N=C/c1cccnc1 | 0 | 0 | 0 | 0 | - | -
Oc1c(Br)cc(Br)cc1CNc1cccc2cccnc12 | 0 | 0 | 0 | 16 | 0 | 0
CC(=O)n1cc(/C=N/NC(=O)c2ccccc2O)c2ccccc21 | 0 | 0 | 0 | 0 | - | -
O=C(NCCc1c[nH]c2ccccc12)C1CCN(c2nnc(N3CCCC3=O)s2)CC1 | 0 | 0 | 0 | 42 | 0 | 47
C[C@H](NC(=O)c1cccc([N+](=O)[O-])c1)C(=O)OCC(=O)c1ccccc1Br | 0 | 0 | 0 | 0 | - | -
Cc1cc(O)c(N=Nc2ccc(C(=O)O)cc2)cc1C | 0 | 0 | 0 | 0 | - | -
Cc1ccc(S(=O)(=O)N2CCOC2CNC(=O)C(=O)NCCc2c[nH]c3ccccc23)cc1 (stereo unspecified) | 0 | 0 | 0 | 53.7 | 0 | 0
Cc1ccc(Nc2cc(C)nn2-c2nc(C)cc(C)n2)cc1 | 0 | 0 | 0 | 0 | - | -
NC(=O)c1cc([N+](=O)[O-])ccc1NCC1CCCCC1 | 0 | 0 | 0 | 16 | 0 | 0
O=C(CSC1=NCCN1)Nc1cccc(C(F)(F)F)c1 | 0 | 0 | 0 | 23 | 24 | 0
CC(C)(C)NC(=O)NC(=O)COC(=O)CNC(=O)c1cccc(F)c1 | 0 | 0 | 0 | 14.7 | 56.1 | 25.6
O=C(N/N=C/c1c[nH]c2ccccc12)c1cc(-c2ccccc2)n[nH]1 | 0 | 0 | 0 | 0 | - | -
CCOC(=O)c1nnn(-c2nonc2N)c1COc1ccc(F)cc1 | 0 | 0 | 0 | 0 | - | -
CCC(C(=O)Nc1ncn[nH]1)(C(F)(F)F)C(F)(F)F | 0 | 0 | 0 | 18 | 0 | 0
C/C(=N/Nc1ccnc2cc(Cl)ccc12)c1ccc(O)cc1 | 0 | 0 | 0 | 0 | - | -
COc1cccc(C2N(Cc3ccccc3)C(=O)C2(F)F)c1OC (stereo unspecified) | 0 | 0 | 0 | 16 | 0 | 0
Cc1cc(C)cc(OCC(=O)NNC(=O)c2ccccn2)c1 | 0 | 0 | 0 | 0 | - | -
CCn1c(N2CCN(C(=S)NCCc3ccccc3)CC2)nc2ccccc21 | 0 | 0 | 0 | 31 | 0 | 30
COc1cccc(N2CCN(C(=O)CCCCCn3c(=S)[nH]c4cc5c(cc4c3=O)OCO5)CC2)c1 | 0 | 0 | 0 | 20.8 | 0 | 21.4
CN1CCN(c2ccccc2NC(=O)c2ccc(-c3ccc(Cl)c(Cl)c3)o2)CC1 | 0 | 0 | 0 | 0 | - | -
O=c1ccncn1C1OC(CO)C(O)C1O (stereo unspecified) | 0 | 0 | 0 | 0 | - | -
CC1=NN(c2ccc(C)c(C)c2)C(=O)/C1=C\C=C\c1ccc([N+](=O)[O-])o1 | 0 | 0 | 0 | 16 | 0 | 0
SMILES | OPRM1-OPRD1 inv | HTR5A inv ctr | MOR-DOR ag-1 | HTR5A ag | MOR-DOR ag-2 | HTR5A ag confirm
CN(C)c1ccc(CN(C(=O)COc2ccccc2)C2CCS(=O)(=O)C2)cc1 (stereo unspecified) | 0 | 0 | 0 | 16.5 | 0 | 0
O=C(NCCCO)C(=O)NCC1OCCCN1S(=O)(=O)c1cccs1 (stereo unspecified) | 0 | 0 | 0 | 17.0 | 0 | 0
COc1ccc(NC(=S)NCCc2c[nH]c3ccc(OC)cc23)c(OC)c1 | 0 | 0 | 0 | 16 | 0 | 0
COc1ccc2[nH]cc(CCNS(=O)(=O)Cc3ccccc3)c2c1 | 0 | 0 | 0 | 22 | 0 | 0
COc1cc(N)c(Cl)cc1C(=O)OCC(=O)N1CCCC1 | 0 | 0 | 0 | 0 | - | -
O=C(NCCc1c[nH]c2ccccc12)C(=O)NCC1OCCCN1S(=O)(=O)c1ccccc1 (stereo unspecified) | 0 | 0 | 0 | 48 | 0 | 47
COc1ccc2[nH]cc(CCNC(=O)C3CCCCC3)c2c1 | 0 | 0 | 0 | 52 | 0 | 0
O=C(CN(C(=O)c1csnn1)c1ccc(F)cc1)NCc1ccc2c(c1)OCO2 | 0 | 0 | 0 | 0 | - | -
O=C(NCCc1c[nH]c2ccccc12)C(=O)NCC1OCCN1S(=O)(=O)c1cc(F)ccc1F (stereo unspecified) | 0 | 0 | 0 | 34.3 | 0 | 44.7
CC(C)c1cc(C(=O)OCC(=O)N2CCN(C(=O)c3ccco3)CC2)c(O)c(C(C)C)c1 | 0 | 0 | 0 | 0 | - | -
CSc1ccc(/C=C2\C(=N)N3N=C(CC(=O)N4CCCCC4)SC3=NC2=O)cc1 | 0 | 0 | 0 | 0 | - | -
